In PubChem BioAssay (Tox21):
Records with an inconclusive call do not appear. Entries that show only a call come without a potency. The source made the active and inactive calls. Calls come from the whole dose curve.

Test: qHTS assay for small molecule agonists of the p53 signaling pathway - cell viability (AID 651633); note: nearly all actives have a fitted effect of over 30% in size
Conditions: p53RE-bla HCT-116 viability, ATP luminescence, 16 h; series mostly up to 83.3 µM
In short: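 p53RE-bla cells were treated with compound for 16 hours at 37 C. Cytotoxicity was then measured as CellTiter-Glo luminescence after 30 min at room temperature.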
Potency is the fitted concentration of half-maximal effect.

Structure (SMILES) | Potency
O=CCCc1ccccc1 | inactive
CC1=C2[C@H](/C=C(\C)C(=O)O)CC[C@@H](C)[C@H]2CC1 | inactive
CCOc1ccc(NC(N)=O)cc1 | inactive
CCC/C=C/CO | inactive
CN1C(=O)CC(c2ccccc2)C1=O (centres undefined) | inactive
Cc1ccc(C(C)C)cc1O | inactive
CC1=NN(c2cc(Cl)c(S(=O)(=O)O)cc2Cl)C(=O)C1N=Nc1ccc(S(=O)(=O)O)cc1 (centres undefined) | inactive
Cc1ccc([N+](=O)[O-])c(N)c1 | inactive
CCCCN1C[C@H](O)[C@@H](O)[C@H](O)[C@H]1CO | inactive
CN1CCN(C2=Nc3ccccc3Oc3ccc(Cl)cc32)CC1 | inactive
CN1[C@@H]2CC[C@H]1CC(OC(=O)c1c[nH]c3ccccc13)C2 (some centres undefined) | inactive
CN1CCC[C@@H]1Cc1c[nH]c2ccc(CCS(=O)(=O)c3ccccc3)cc12 | inactive
CC1CN(c2ccccc2)NC1=O (centres undefined) | inactive
CC(C)=CCCC(C)CCOC=O (centres undefined) | inactive
CCOC(=O)CS | inactive
Cc1cc2c(s1)Nc1ccccc1N=C2N1CCN(C)CC1 | inactive
O=C1CCCCC1C1CCCCC1 (centres undefined) | inactive
CCC(=O)c1ccc2c(c1)N(CCCN(C)C)c1ccccc1S2 | inactive
CN(C)CCOc1ccccc1Cc1ccccc1 | inactive
CCOc1ccc(NS(=O)(=O)c2ccc(N)cc2)nn1 | inactive
Cn1cnc2c(F)c(Nc3ccc(Br)cc3Cl)c(C(=O)NOCCO)cc21 | inactive
CCCCCCCCCCCCCCCCOP(=O)([O-])OCC[N+](C)(C)C | inactive
CCN(CCCc1ccccc1)CCCc1ccccc1 | inactive
CCCCCCCCCCCCOCCOS(=O)(=O)O | 61.1 µM (active)
